Screening data as filed in PubChem BioAssay.
TDP1 cell noCPT: qHTS for Inhibitors of human tyrosyl-DNA phosphodiesterase 1 (TDP1): qHTS in cells in absence of CPT; DT40 Tdp1-/- hTDP1 cells, no CPT, ATP luminescence, 48 h; Potency, µM (top dose mostly 46.2 µM), inactives show at the top dose activity change, negative = growth inhibition, actives largely listed as inhibitors; hit rate 15% among 420,000; AID 686978, 2013; further: potency means the concentration at half of the fitted maximal effect; nearly all actives have a fitted effect of over 55% in size
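Growth kinetics read by CellTiter-Glo luminescence after ≥48 hr at 37 °C. Cells: DT40 Tdp1-/- stably carrying human TDP1, 400 per well, compound exposure in the absence of CPT (DMSO vehicle).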
Giardia killer: Giardia lamblia killing; Giardia lamblia trophozoite viability; activity change, % at 7.66 µM, hits read low; hit rate 0.15% among 340,000; AID 540267; in the data active means activity change below about -80%; inconclusive means between about -30% and that limit;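 further: parasites exposed to compound for two days anaerobically before the ATP read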
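Luminescence from cellular ATP indicates surviving trophozoites (100 cells/well) following 48 hrs anaerobic compound treatment at 37 deg C; signal develops 15-30 min at room temperature.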
IL-1B inflam inh: inhibitors of inflammasome signaling (IL-1 beta secretion); THP-1 LPS/ATP IL-1B secretion, AlphaLISA, 16 h; active compounds read low; activity change, % at 57.5 µM; hit rate 4.7% among 360,000; in the data active means activity change below about -50%; inconclusive means mostly about -30% to -49%
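Secreted IL-1B measured by AlphaLISA bead assay after 16 h compound exposure of THP-1 cells; compounds (final up to 57.5 uM) added 1 h before LPS (250 ng/mL) and ATP (1.25 mM) stimulation; lower signal means less secretion.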
ELG1 repair inh: ELG1-dependent DNA repair inhibition; Potency, µM (doses to about 46.1 µM), without a hit: at the highest dose activity change, negative = inhibition, most hits filed as inhibitors; HEK293T ELG1-luciferase reporter, luminescence, 16 h; DNA damage induced by 5-fluorouridine; hit rate 2.3% among 330,000; further: potency means the concentration at half of the fitted maximal effect; nearly all actives have a fitted effect of over 55% in size
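5-Fluorouridine DNA damage + compound/DMSO, 2,000 cells/well, 16 h, 37 °C/5% CO2. ONE-Glo, 30 min RT, luminescence. Readout = decrease in reporter signal.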
TDP1 block: TDP1 (human) enzyme inhibition. hit rate 0.28% among 350,000. Q9NUW8. Potency, µM (series often up to 130 µM), inactives show top-dose activity change, negative = inhibition, hits mostly inhibitors. recombinant TDP1, AlphaScreen DNA substrate cleavage. AID 485290; further: potency means the concentration at half of the fitted maximal effect; nearly all actives have a fitted effect of over 40% in size
Target sequence (Q9NUW8 whole entry, looked up): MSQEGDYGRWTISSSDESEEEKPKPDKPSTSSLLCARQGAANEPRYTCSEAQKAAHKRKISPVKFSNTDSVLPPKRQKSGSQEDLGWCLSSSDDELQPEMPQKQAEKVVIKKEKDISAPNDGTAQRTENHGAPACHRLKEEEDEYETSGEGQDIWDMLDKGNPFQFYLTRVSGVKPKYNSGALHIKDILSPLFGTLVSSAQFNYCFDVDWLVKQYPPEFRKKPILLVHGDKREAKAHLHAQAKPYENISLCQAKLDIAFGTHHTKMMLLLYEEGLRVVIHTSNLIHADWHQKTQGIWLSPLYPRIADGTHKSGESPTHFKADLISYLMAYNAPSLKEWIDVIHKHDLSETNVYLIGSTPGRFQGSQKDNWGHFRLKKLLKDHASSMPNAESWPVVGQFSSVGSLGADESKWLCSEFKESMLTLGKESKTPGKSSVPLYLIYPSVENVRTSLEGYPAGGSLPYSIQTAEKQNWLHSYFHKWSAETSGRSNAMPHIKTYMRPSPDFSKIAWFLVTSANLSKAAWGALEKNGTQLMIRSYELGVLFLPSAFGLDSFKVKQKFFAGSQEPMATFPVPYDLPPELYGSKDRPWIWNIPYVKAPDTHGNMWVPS
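AlphaScreen read-out: signal falls as enzyme removes the 3' tyrosine-FITC from a 5'-biotinylated DNA oligo (15 nM, 5 min, RT). Enzyme was E. coli-made recombinant Tdp1 at 1 nM, exposed to compound for 15 min beforehand; beads 10 ug/ml, 10 min.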
TDP1 cell CPT: DT40-hTDP1 cell growth loss with CPT; chicken DT40 Tdp1-/-;hTDP1 cells + 20 nM CPT, ATP luminescence, 48 h; Potency, µM (top dose mostly 46.2 µM), for inactives: at the highest dose activity change, negative = growth inhibition, usual class: inhibitors; hit rate 12% among 420,000; AID 686979; further: potency means the concentration at half of the fitted maximal effect; nearly all actives have a fitted effect of over 55% in size
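Cell growth measured by CellTiter-Glo luminescence after a minimum 48 h, 37 C compound exposure with 20 nM CPT in Tdp1-knockout DT40 cells stably expressing hTDP1, seeded 400/well; qHTS titration format.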
An asterisk follows results filed as active; [ ] = remark or other dose. In the library only some 19% were active in any assay of this set; here they are far more common. Unless noted, the call rests on the fitted dose curve; in most records, active means well fitted curve in the direction sought with a large enough effect; inconclusive means small, poorly fitted or top-dose-only effect, or another doubt; inactive means no such curve, though single readings can be large; an effect the other way counts as inactive or inconclusive. On the % scale 0 is the no-effect control and ±100 the full control effect.

How did O=[N+]([O-])c1cc2c(c([N+](=O)[O-])c1)Nc1ccccc1O2 do in these assays?
TDP1 cell noCPT: 7.31µM*; IL-1B inflam inh: inconclusive; TDP1 cell CPT: 11.6µM*

Results for COc1ccccc1CNC(=O)C(=O)NCC1CCCN1S(=O)(=O)c1cc(C)ccc1C (centres undefined) ?
TDP1 cell noCPT: inconclusive; IL-1B inflam inh: 19.3; TDP1 cell CPT: inconclusive

How did Cc1[nH]c2ccccc2c1CN1CCc2ccccc2C1 do in these assays?
TDP1 cell noCPT: 11.6µM*; Giardia killer: -6.3; IL-1B inflam inh: inconclusive; ELG1 repair inh: inconclusive; TDP1 block: -5.1%; TDP1 cell CPT: 10.3µM*

How did CC1(C)CCC[C@]2(C)[C@H]3Cc4cc(O)ccc4O[C@]3(C)CC[C@@H]12 do in these assays?
TDP1 cell noCPT: inconclusive; Giardia killer: -3.9; IL-1B inflam inh: 38.0; ELG1 repair inh: 18.8%; TDP1 block: 5.0%; TDP1 cell CPT: 18.4µM*

How did CCOC(=O)/C(=C/c1c[nH]c2ccccc12)NC(C)=O do in these assays?
TDP1 cell noCPT: -16.2%; Giardia killer: 10.4; IL-1B inflam inh: 18.6; ELG1 repair inh: -3.4%; TDP1 block: 5.9%; TDP1 cell CPT: -12.3%

What do the screens show for `CCc1ccc(CN(C)C(=O)c2cc(COc3cc(C)c(Cl)c(C)c3)on2)nc1`?
TDP1 cell noCPT: inconclusive; Giardia killer: 1.6; IL-1B inflam inh: 0.0; ELG1 repair inh: -1.7%; TDP1 block: -4.3%; TDP1 cell CPT: 16.4µM*

What do the screens show for `CCc1ccc(NC(=O)CCc2nnc3ccc(N4CCCC4)nn23)cc1`?
TDP1 cell noCPT: inconclusive; Giardia killer: -0.9; IL-1B inflam inh: 8.2; ELG1 repair inh: -2.1%; TDP1 block: 3.5%; TDP1 cell CPT: inconclusive

How did O=C(COc1ccc(F)cc1F)N1CCCCCCC1 do in these assays?
TDP1 cell noCPT: inconclusive; Giardia killer: -4.4; IL-1B inflam inh: 6.9; ELG1 repair inh: 3.8%; TDP1 block: 1.4%; TDP1 cell CPT: -5.1%

Results for Cc1ccc(S(=O)(=O)C(CNC(=O)C(=O)NCc2ccc(Cl)cc2)c2cccs2)cc1 (centres undefined) ?
TDP1 cell noCPT: inconclusive; TDP1 block: -2.6%; TDP1 cell CPT: inconclusive

Results for CCC/C=C(\CCC)C(NS(=O)(=O)c1ccc(C(F)(F)F)cc1)c1ccc(C(=O)OC)cc1 (centres undefined) ?
TDP1 block: 5.7%

How did CCOc1ccccc1C(=O)Nc1cccc(-c2nc3ccccc3s2)c1 do in these assays?
TDP1 cell noCPT: 5.17µM*; TDP1 block: 2.6%; TDP1 cell CPT: 6.51µM*

What do the screens show for `Cc1cc(C(C)(C)C)oc1C(=O)N1CCN(C(=O)c2oc(C(C)(C)C)cc2C)CC1`?
TDP1 cell noCPT: 16.4µM*; Giardia killer: 17.5; IL-1B inflam inh: 46.4; ELG1 repair inh: -1.4%; TDP1 block: 2.3%; TDP1 cell CPT: 18.4µM*

How did CCn1cc(Cl)c(C(=O)Nc2cccc(C(F)(F)F)c2)n1 do in these assays?
TDP1 cell noCPT: -1.9%; Giardia killer: -17.1; IL-1B inflam inh: -63.6*; ELG1 repair inh: 9.9%; TDP1 block: 1.3%; TDP1 cell CPT: 30.8%

How did O=Cc1c(OCc2ccccc2)ccc2ccccc12 do in these assays?
TDP1 cell noCPT: -13.9%; Giardia killer: -12.0; IL-1B inflam inh: 0.0; ELG1 repair inh: inconclusive; TDP1 block: 2.7%; TDP1 cell CPT: -14.4%

What do the screens show for `COc1cc(Cl)c(NC(=O)CN(C)S(=O)(=O)c2ccc3[nH]c4c(c3c2)CCCC4)c(OC)c1`?
TDP1 cell noCPT: 18.4µM*; TDP1 block: 2.5%; TDP1 cell CPT: 23.1µM*

How did Cc1ccc(CN2CCCn3nc(C(=O)NCCc4ccc(Cl)cc4)cc3C2=O)cc1 do in these assays?
TDP1 cell noCPT: inconclusive; TDP1 block: 1.2%; TDP1 cell CPT: inconclusive

Results for Cc1cccc(NCc2cc(Cl)cc(Cl)c2O)n1 ?
TDP1 cell noCPT: -0.3%; Giardia killer: 13.6; IL-1B inflam inh: -50.5*; ELG1 repair inh: -4.5%; TDP1 block: 0.0%; TDP1 cell CPT: -7.9%

Results for CC1CCCN(C(C(=O)Nc2ccc3c(c2)OCCO3)c2ccccc2)C1 (centres undefined) ?
TDP1 cell noCPT: -19.1%; Giardia killer: 2.6; IL-1B inflam inh: -1.6; ELG1 repair inh: 4.4%; TDP1 block: 3.8%; TDP1 cell CPT: -27.7%

What do the screens show for `CCn1nc(C)cc1C(=O)N1CCCC(C(=O)c2ccc(OC)cc2C)C1` (centres undefined)?
TDP1 cell noCPT: 9.2µM*; Giardia killer: 4.2; IL-1B inflam inh: 54.1; ELG1 repair inh: inconclusive; TDP1 block: 2.3%; TDP1 cell CPT: 23.1µM*

How did COc1cc(/C=C2/SC(=S)N(CC(=O)Nc3cccnc3)C2=O)cc(OC)c1OC do in these assays?
TDP1 cell noCPT: -11.3%; Giardia killer: -22.3; IL-1B inflam inh: 0.0; ELG1 repair inh: 8.5%; TDP1 block: 5.7%; TDP1 cell CPT: -5.9%

Results for COc1cccc(/C=N/NC(=O)Cn2ccnc2C)c1 ?
TDP1 cell noCPT: -3.2%; Giardia killer: -12.7; IL-1B inflam inh: 26.8; ELG1 repair inh: -8.0%; TDP1 block: 2.7%; TDP1 cell CPT: -7.5%

Results for CC(=O)Oc1ccc(C(=O)Nc2cccc3c2CCCC3)cc1 ?
TDP1 cell noCPT: -1.3%; Giardia killer: -7.6; IL-1B inflam inh: -7.9; ELG1 repair inh: 6.3%; TDP1 block: 1.0%; TDP1 cell CPT: 2.8%

How did CC(C)(Oc1ccc(Cl)cc1)C(=O)NCc1n[nH]c(=O)c2ccccc12 do in these assays?
TDP1 cell noCPT: inconclusive; Giardia killer: 10.2; IL-1B inflam inh: 33.4; ELG1 repair inh: -7.0%; TDP1 block: -2.5%; TDP1 cell CPT: 20.6µM*

What do the screens show for `CCCOc1ccc(NC(N)=O)cc1OCCC`?
TDP1 cell noCPT: 9.1%; Giardia killer: 10.7; IL-1B inflam inh: 12.1; ELG1 repair inh: 19.5%; TDP1 block: 2.4%; TDP1 cell CPT: -0.6%

What do the screens show for `Cc1ccccc1NC(=O)c1nc(SCc2ccccc2F)ncc1Cl`?
TDP1 cell noCPT: -28.8%; TDP1 cell CPT: inconclusive

What do the screens show for `CCN(CC(=O)Nc1ccccc1OC)C(=O)c1ccc(N(C)S(=O)(=O)c2ccc(C)cc2)cc1`?
TDP1 cell noCPT: 16.4µM*; Giardia killer: 18.0; IL-1B inflam inh: -3.7; ELG1 repair inh: 16.4µM*; TDP1 block: 2.4%; TDP1 cell CPT: 14.6µM*
